Drawing on PubChem BioAssay (NCATS), this text covers Potency and activity change, negative = inhibition for 40 compounds.

SMILES strings stand for the structures. Inconclusive results are not listed. Where a call stands in place of a potency, no number is given. Active and inactive are the calls of the source. Calls come from the whole dose curve; as a rule, active = well fitted inhibition curve with a large enough effect; inconclusive = small, poorly fitted or top-dose-only effect; inactive = flat fitted curve, though single readings scatter.

This assay concerns the target Aldehyde dehydrogenase, mitochondrial (Homo sapiens) (UniProt P05091). As to the kind of experiment: qHTS for Inhibitors of the Aldehyde Dehydrogenase Family (ALDH2) Primary screen (AID 2061308). Note: nearly all actives have a fitted effect of over 55% in size. The following applies: ALDH2 enzyme inhibition qHTS, 1536-well; series mostly up to 56 µM.
Regarding `CNC(C)C(=O)NC(C(=O)N1CCCC1C(=O)Nc1cccc2ncccc12)C(C)C` (stereo not given), the Potency entry was “inactive”. Take `CC1CC2OC3(OC2C(C)(C)O)C1C1(C)CCC24CC25CCC(O[C@@H]2OC[C@@H](O)[C@H](O)[C@H]2O)C(C)(C)C5CC=C4C1(C)C3O` (stereo not given in full): the Potency result was “inactive”. Regarding `COc1cc(/C=C/C(=O)OC[C@H]2O[C@@](CO)(O[C@H]3O[C@H](CO)[C@@H](O)[C@H](O)[C@H]3O)[C@@H](OC(=O)/C=C/c3ccc(O)c(OC)c3)[C@@H]2O)ccc1O`, the Potency entry was “inactive”. On to `CN1C(=O)N(c2cc(Cl)cc(Cl)c2)C(=O)[C@@]1(C)Cc1ccc(Br)cc1`, for which the Potency entry was “inactive”. As to `COCC(=O)N1CCc2cc(-c3csc(NC(=O)c4cc(OC)cc(OC)c4)n3)ccc21`, the Potency entry is “inactive”. In the case of `CC1(C)CC[C@]2(C(=O)O[C@@H]3O[C@H](CO)[C@@H](O)[C@H](O)[C@H]3O)CC[C@]3(C)C(=CCC4[C@@]5(C)CC[C@H](O[C@@H]6O[C@H](C(=O)O)[C@@H](O)[C@H](O)[C@H]6O)[C@@](C)(CO)C5CC[C@]43C)C2C1` (stereo not given in full), the Potency result was “inactive”.

For `COc1ccc(CN2CCN(C(c3ccc(F)cc3)c3ccc(F)cc3)CC2)c(OC)c1OC`, the Potency entry is “inactive”. Consider `CC(=O)OC1C=C(C(=O)O)C2(CO)CCC(C)C(C)(CCc3ccoc3)C2C1` (stereo not given), for which the Potency entry was “inactive”. As for `C=C1CC2[C@]3(C)C(=C(O)C(=O)[C@@]2(C)[C@]2(C(=O)OC)C(=O)C(C)OC(=O)[C@@]12C)C(C)(C)C(=O)CC3O` (stereo not given in full), the Potency entry is “inactive”.

As for `OC[C@@]1(O)CO[C@H](OC[C@H]2O[C@@H](OC(CCCCc3ccc(O)cc3)CCc3ccc(O)cc3)[C@H](O[C@H]3OC[C@](O)(CO)[C@H]3O)[C@@H](O)[C@@H]2O)[C@@H]1O` (stereo not given in full), the Potency result is “inactive”. Regarding `Cc1occc(=O)c1O[C@@H]1O[C@H](COC(=O)CC(C)(O)CC(=O)O)[C@@H](O)[C@H](O)[C@H]1O` (stereo not given in full), the Potency entry is “inactive”. The same measure, in the same setting: as for `COC(=O)c1ccnc(-c2cc(C(=O)NCCc3ccccc3)ccn2)c1`, the entry is “inactive”; as for `C=C1CCC[C@]2(C)CC[C@@H](C(=C)C(=O)O)[C@H](O)[C@@H]12`, “inactive”. For `O=C(/C=C/c1ccc(O)cc1)OC[C@]12O[C@H]1[C@@H](O)[C@@H]1C=CO[C@@H](O[C@@H]3O[C@H](CO)[C@@H](O)[C@H](O)[C@H]3O)[C@@H]12`, the Potency entry is “inactive”. For the compound `CN1c2c(nc(N)[nH]c2=O)NC[C@@H]1CNc1ccc(C(=O)N[C@@H](CCC(=O)O)C(=O)O)cc1`, the Potency entry was “inactive”. In the case of `CC(C)C1=CCC(C)(O)C(OC2OC(CO)C(O)C(O)C2O)C1` (stereo not given), the Potency entry was “inactive”. Take `C/C=C(/C)C(=O)OC1C(OC(C)=O)C23C(O)OC4(CCC5C6(C)CCC(OC7OC(C(=O)O)C(O)C(OC8OC(CO)C(O)C(O)C8OC8OC(C)C(O)C(O)C8OC8OCC(O)C(O)C8O)C7OC7OC(CO)C(O)C(O)C7O)C(C)(C)C6CCC5(C)C4(C)CC2OC(C)=O)C3CC1(C)C` (stereo not given): the activity change, negative = inhibition was 23.8% [at 11.2 µM] (inactive). Regarding `CC(=O)C1=CCC2C3CC=C4CC(O)CC(O)C4(C)C3C(O)CC12C` (stereo not given), the Potency result was “inactive”. `C[C@@H]1O[C@@H](O[C@@H]2[C@@H](O)[C@H](O[C@H]3[C@H](O[C@H]4CC[C@@]5(C)C(CC[C@]6(C)C5CC=C5[C@@H]7CC(C)(C)CC[C@]7(C(=O)O[C@@H]7O[C@H](CO)[C@@H](O)[C@H](O)[C@H]7O[C@@H]7O[C@@H](C)[C@H](O[C@@H]8O[C@@H](C)[C@H](O)[C@@H](O)[C@H]8O)[C@@H](O)[C@H]7O)CC[C@]56C)[C@@]4(C)CO)O[C@H](C(=O)O)[C@@H](O)[C@@H]3O)O[C@H](CO)[C@H]2O)[C@H](O)[C@H](O)[C@H]1O` (stereo not given in full): the activity change, negative = inhibition was 7.29% [at 11.2 µM] (inactive). As to `C[C@@H]1CC[C@]2(C(=O)O)CC[C@]3(C)C(=CCC4[C@@]5(C)CC[C@H](O)C(C)(C)C5C(O)C[C@]43C)[C@@H]2[C@]1(C)O` (stereo not given in full), the Potency entry was “inactive”. Same read-out and setting: as for `CCOc1cccc(NC(=O)c2ccc(N3CCCC3)c(C(F)(F)F)c2)c1`, the entry is “inactive”; as for `CCC1CC2C(C)=CC3CCCCC3C2(C)C2(OC(=O)C(C)(O)OC2=O)O1` (stereo not given), “inactive”; as for `Cc1ccc(C)c(S(=O)(=O)n2cnc3ccccc32)c1`, “inactive”. For the compound `C=C1C(=O)O[C@@H]2[C@H]3C(C)=CC(=O)C3=C(C)CC[C@@H]12`, the Potency entry was “inactive”. Take `C/C(=C\CCC(C)CCO)C(=O)OC[C@H]1O[C@@H](O[C@@H]2OC=C(C(=O)O)[C@H]3CC[C@](C)(O)[C@@H]23)C(O)[C@@H](O)C1O` (stereo not given in full): the Potency entry is “inactive”. Still for that read-out and setting: as for `O=C(CCc1ccccc1)c1c(O)c([C@@H]2O[C@H](CO)[C@@H](O)[C@H](O)[C@H]2O)c(O)c([C@@H]2O[C@H](CO)[C@@H](O)[C@H](O)[C@H]2O)c1O`, the entry is “inactive”.

For `C[C@H]1CCN2C[C@]34C[C@@]5(C(=O)Nc6c5ccc5c6OC=CC(C)(C)O5)C(C)(C)C3C[C@]12C(=O)N4C` (stereo not given in full), the Potency result was “inactive”.

In the case of `COC(=O)C1=COC(OC2OC(CO)C(O)C(O)C2O)C2C(C)C(OC(C)=O)C(OC(=O)c3ccccc3)C12` (stereo not given), the Potency entry was “inactive”.

As to `CCCCCCCOc1cc2c(cc1/C(C)=C/c1ccc(C(=O)O)cc1)C(C)(C)CCS2(=O)=O`, the Potency entry was “inactive”. For `COc1ccc(C2=CC(=O)OC2Cc2ccc(O)cc2)c(O)c1` (stereo not given), the Potency result is “inactive”. As for `C=C(C)[C@@H]1CC[C@]2(C(=O)O)CC[C@]3(C)[C@H](CCC4[C@@]5(C)CCC(=O)C(C)(C)C5C(O)C[C@]43C)C12` (stereo not given in full), the Potency entry is “inactive”. For the compound `OCC(CO[C@@H]1O[C@H](CO)[C@@H](O)[C@H](O)[C@H]1O)c1ccc2c(c1)OCO2` (stereo not given in full), the Potency result was “inactive”. Same read-out and setting: as for `C=CC(C)(O)CC/C=C(/C)COC(=O)C(C)C1CCC(C)(C=C)O1` (stereo not given), the entry is “inactive”. On to `CN(C)CC1CCn2c(c(C3=C(c4cn(C)c5ccccc45)C(=O)NC3=O)c3ccccc32)C1` (stereo not given), for which the Potency result is “inactive”. In the case of `CC1(C)CC[C@@]2(C(=O)O[C@@H]3O[C@H](CO)[C@@H](O)[C@H](O)[C@H]3O)C(C1)C1=CCC3[C@@]4(C)CC[C@@H](O[C@@H]5O[C@H](C(=O)O)[C@@H](O[C@@H]6OC[C@@H](O)[C@H](O)[C@H]6O)[C@H](O[C@@H]6OC[C@](O)(CO)[C@H]6O)[C@H]5O)C(C)(C)C4CC[C@@]3(C)[C@]1(C)C[C@H]2O` (stereo not given in full), the Potency result is “inactive”. Same read-out and setting: as for `COC1CC/C=C(\C)C(=O)Nc2cc(O)cc(c2)CC(C)CC(OC)C(O)C(C)/C=C(\C)C1OC(N)=O` (stereo not given), the entry is “inactive”.

For `CC(=O)OC(C)(C)/C=C/C(=O)C(C)(O)C1C(O)CC2(C)C3CC=C(C(C)(C)C(=O)O)C(CC(=O)O)C3(C)C(=O)CC12C` (stereo not given), the Potency entry is “inactive”. For `C/C1=C\C[C@H](O[C@@H]2O[C@H](CO)[C@@H](O)[C@H](O)[C@H]2O)/C(C)=C/[C@H]2OC(=O)[C@H](C)[C@@H]2CC1`, the Potency result was “inactive”.

As for `C[C@]12C=C[C@@]3(CCC4[C@](C)(CO)CCC[C@@]4(C)C3CC1)C2` (stereo not given in full), the Potency entry was “inactive”. For the compound `COC(=O)C1(C)CCCC2(C)c3ccc(C(C)C)cc3C(O)C(O)C12` (stereo not given), the Potency result was “inactive”.
